Compound activity as filed in PubChem BioAssay.
HP1b chromo inh – HP1-beta chromodomain-methylated histone interaction inhibition. P83916. AlphaScreen HP1-beta / biotin-H3K9me3 peptide binding. Potency, µM (doses to about 114 µM), for inactives: at the top dose activity change, negative = inhibition, actives largely listed as inhibitors. 390,000 tested, 0.56% active. AID 540317; also: nearly all actives have a fitted effect of over 70% in size
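AlphaScreen: HP1-beta (50 nM) preformed 30 min with biotin-H3(1-18)K9me3 peptide (50 nM) in PBS pH 7.4, 0.01% Tween-20. Compound added for 30 min at RT, then streptavidin donor/nickel chelate acceptor beads (10 ug/mL) for 30 min.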
JMJD2A Tudor – blocks the human JMJD2A Tudor domain | AID 504339 | Potency, µM (highest dose often 114 µM), for inactives: at the top dose activity change, negative = inhibition, hits mostly inhibitors | 390,000 tested, 4.4% active | O75164 | AlphaScreen JMJD2A-Tudor / H3K4me3 peptide binding; also: % is scaled to controls: 0 for no effect and ±100 for the full control effect; nearly all actives have a fitted effect of over 50% in size
G9a block – G9a (human) methyltransferase inhibition | G9a H3K9 monomethylation, AlphaScreen, 2 h | Potency, µM (series often up to 102 µM), without a hit: top-dose activity, negative = inhibition, usual class: inhibitors | 350,000 tested, 8.8% active | AID 504332; also: % is scaled to controls: 0 for no effect and ±100 for the full control effect; nearly all actives have a fitted effect of over 75% in size
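Chemiluminescent proximity detection of H3K9 monomethylation, read after 10 min bead incubation in the dark. Reaction: 20 nM G9a, 500 nM biotin-H3K9 peptide, 20 uM SAM cofactor, 2 h, room temperature, following 15 min enzyme-compound preincubation.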
L3MBTL1 inh – L3MBTL1 (human) inhibition; 230,000 tested, 0.66% active; AlphaScreen L3MBTL1–H3K9me1 peptide binding; Q9Y468; Potency, µM (titrated, usually from 57.1 µM), inactives show at the highest dose activity, negative = inhibition, hits mostly inhibitors; also: % is scaled to controls: 0 for no effect and ±100 for the full control effect; nearly all actives have a fitted effect of over 60% in size
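AlphaScreen proximity signal between nickel-chelate acceptor and streptavidin donor beads (final 10 ug/mL) reports binding of 50 nM L3MBTL1 to 75 nM biotin-H3 K9me1 peptide; complex incubated with compounds 30 min at room temperature; cefsulodin titration as control.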
Sfp inh – blocks B. subtilis Sfp PPTase activity; Q9F4F7; Biochemical Sfp PPTase activity, qHTS; Potency, µM, for the others: largest response in the series, negative = inhibition, hits mostly inhibitors; 310,000 tested, 3.5% active; AID 1490;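 also: the enzyme is Sfp with the accession as filed and its product quenches rhodamine fluorescence; 0% = enzyme reaction without inhibitor and -100% = no enzyme wells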
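After 15 min at room temperature with compound, 15 nM Sfp received 5 uM rhodamine-CoA plus 12.5 uM BHQ-2-ybbR (50 mM Hepes pH 7.6, 10 mM MgCl2). Rate came from the fluorescence difference over 30 min, ex 525/em 598 nm.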
BAZ2B inh – blocks human BAZ2B; Q9UIF8; AlphaScreen BAZ2B-H3K14Ac peptide displacement; 360,000 tested, 4.4% active; Potency, µM (titrated, usually from 114 µM), inactives show at the highest dose activity change, negative = inhibition, hits mostly inhibitors; AID 504333; also: % is scaled to controls: 0 for no effect and ±100 for the full control effect; nearly all actives have a fitted effect of over 60% in size
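Inhibition is scored as reduced AlphaScreen emission. The BAZ2B/b-H3(5-23)K14Ac complex (50 nM each) in PBS pH 7.4, 0.01% Tween-20 meets compound (up to 110 uM) for 30 min at RT before bead addition.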
Active calls of the source: *; u = inconclusive; x = no result given; [ ] = remark or other dose. An excerpt weighted towards active compounds, which were near 12% of everything screened. Calls follow the shape of the dose curve; as a rule, active = well fitted curve in the direction sought with a large enough effect; inconclusive = small, poorly fitted or top-dose-only effect, or another doubt; inactive = no such curve, though single readings can be large; an effect the other way counts as inactive or inconclusive. Potency is read from the fitted curve at half-maximal effect.

SMILES	HP1b chromo inh	JMJD2A Tudor	G9a block	L3MBTL1 inh	Sfp inh	BAZ2B inh
O=C(Nc1ccc(Cl)cc1)OCCN1CCOCC1	16%[57 µM]	-12%	x	x	x	x
COc1ccc2nc(SCCN(C)C)[nH]c2c1	u	-21%	u	6%	11%	50µM*
CC/C(=C/c1sc2ccc(C)cc2[n+]1CCO)SC	61%	u	x	0%	28µM*	u
CCC(=O)N1c2ccc(S(=O)(=O)NCc3cccc(OC)c3)cc2CC1C (configuration not stated)	65%	-1%	11%[59 µM]	x	x	x
CCc1cc2c(=O)n(Cc3ccco3)c(SCC(=O)N(C)C3CCS(=O)(=O)C3)nc2s1 (configuration not stated)	15%	-23%	u	u	7.9µM*	-2%
Cc1ccccc1COC(=O)c1ccc(-c2nnn(Cc3ccccc3F)n2)cc1	135%	-5%	35%[59 µM]	x	x	18%
CCC(=O)Nc1c(-c2cccs2)c(=O)c2ccccc2n1C	20%	-19%	u	x	89µM*	-37%
CC(c1ccccc1)N1C(=O)CC(Sc2ncccc2C(=O)O)C1=O (configuration not stated)	32%	-16%	22µM*	5%	12%	3%
C[C@H](CCC(=O)O)C1CC[C@H]2C3CC[C@@H]4C[C@H](O)CC[C@]4(C)C3C[C@H](O)[C@]12C (some centres not stated)	x	x	30%[59 µM]	x	23%	x
CCCCN1C(=O)C(O)(c2c[nH]c3ccccc23)c2cc(Br)ccc21 (configuration not stated)	-1%	-32%	-41%[59 µM]	x	x	u
O=C(c1ccco1)N1CCC2(CC1)CN(Cc1cc(C(F)(F)F)cc(C(F)(F)F)c1)C2	x	x	0%[12.7 µM]	x	23%	x
CCCCn1c(-c2ccco2)nc2ccccc2c1=O	49%	5%	50µM*	-9%	-24%	-22%
O=c1c2c3c(sc2nc2n1CCCCC2)CCCC3	-31%	u	u	-1%	32µM*	x
CN(C)c1ccc(-n2cc3c(=O)n(C)c(=O)n(C)c3c2)cc1	u	u	45µM*	-28%	5%	35µM*
COc1ccc(NC(=O)c2cc(CN3CCCC3)on2)cc1Cl	16%	-27%	-25%[59 µM]	x	x	-20%
COc1ccc2oc(C(=O)NCCc3ccccc3)c(C)c2c1	27%	9%	-10%[2.33 µM]	3%	x	8%
CCOc1cc(-c2ccc(OC(=O)c3ccc(C)cc3)c(OC)c2)cc(=O)c2c(C)oc(C)c12	5%	u	u	x	x	40µM*
Cc1cc(CNC(=O)Cn2nc(C)c([N+](=O)[O-])c2C)c2ccccc2n1	35%	-19%	35µM*	32%	16%	-19%
COc1cc(OC)c(NC(=O)C2=C(C)C(=O)OC23CCCCC3)cc1Cl	6%	-34%	-11%[59 µM]	x	x	-27%
Cc1noc(-c2ccccc2OCC(=O)Nc2ccccc2[N+](=O)[O-])n1	34%	-25%	u	x	x	-24%
COc1ccc(Cc2nnc(Nc3ccccc3)s2)cc1Br	34%	-20%	12%	x	2%	-3%
COc1ccc(CNCC(O)(c2ccc(F)cc2)c2ccc(F)cc2)cc1OC	44%	-24%	16%	x	-1%	-11%
CCCC(c1nnnn1Cc1ccco1)N1CCN(c2ccccc2)CC1 (configuration not stated)	16%	-16%	u	-12%	-25%	56µM*
CSc1ccccc1C(=O)NC1CCCN(Cc2ccccc2F)C1 (configuration not stated)	51%	-11%	10µM*	3%	1%	-4%
Cc1onc(-c2ccccc2)c1C(=O)NNC(=S)NC(=O)/C=C/c1cccs1	2%	-22%	13µM*	9%	26%	7%
Cc1ccc(S(=O)(=O)NNC(=O)c2csnn2)cc1	19%	18µM*	u	-1%	10%	-5%
CCc1ccc(S(=O)(=O)c2nnn3c2nc(N(CC)Cc2ccccc2)c2cc(Cl)ccc23)cc1	41%	3%	8%[59 µM]	x	x	12%
